Reference: the supplement of paper PMC3334620
Whole data set: some 33,000 sequences, median “E-score (-0.5 to 0.5)” near -0.032, cut for the highest 2% near 0.36. The full list was thinned out, with the highest values kept by preference.

These sequences were tested against T1, Sko1 (UniProt Q02100) (assay: PBM E-score (8-mer binding enrichment) (E-score (-0.5 to 0.5)); higher = stronger / more preferred TF binding). Conditions: protein concentration: 200 nM; construct: GST-full length.
T1 sequence: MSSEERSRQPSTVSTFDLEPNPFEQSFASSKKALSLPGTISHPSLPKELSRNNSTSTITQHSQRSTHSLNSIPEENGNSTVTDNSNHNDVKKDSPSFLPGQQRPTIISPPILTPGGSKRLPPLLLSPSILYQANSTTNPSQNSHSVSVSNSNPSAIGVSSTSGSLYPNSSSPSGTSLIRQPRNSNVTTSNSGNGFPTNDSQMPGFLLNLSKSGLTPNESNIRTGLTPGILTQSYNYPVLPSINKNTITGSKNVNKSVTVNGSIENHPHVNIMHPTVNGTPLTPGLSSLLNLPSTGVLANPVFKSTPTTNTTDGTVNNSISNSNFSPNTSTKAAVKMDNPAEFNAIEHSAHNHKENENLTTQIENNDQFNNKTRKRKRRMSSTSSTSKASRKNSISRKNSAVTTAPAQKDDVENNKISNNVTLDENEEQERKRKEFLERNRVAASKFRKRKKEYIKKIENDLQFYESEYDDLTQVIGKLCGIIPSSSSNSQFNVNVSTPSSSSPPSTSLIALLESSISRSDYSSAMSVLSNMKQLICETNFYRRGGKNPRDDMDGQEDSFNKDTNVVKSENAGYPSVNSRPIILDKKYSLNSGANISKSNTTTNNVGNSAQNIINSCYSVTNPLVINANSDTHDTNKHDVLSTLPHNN
Outline: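 For each ungapped eight-base word taken together with its reverse complement, the Universal PBM Analysis Suite assigned an E-score. Binding data came from GST-tagged yeast transcription factors, applied at about 100-200 nM, on universal all-10-mer Agilent arrays made double-stranded by primer extension. Fluorescent anti-GST marked bound protein, and scans were normalised with masliner.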

Row | Sequence | PBM E-score
1 | GTCGGAAC | -0.0708
2 | CGTGCGAC | 0.0911
3 | CACACGGA | -0.167
4 | GATCGTAA | 0.281
5 | GTGGTTAA | 0.205
6 | CTACGCAA | 0.414
7 | GTGTAAGA | 0.0148
8 | ATTGACGC | 0.319
9 | GCGTATAC | 0.365
10 | AGCGTGAT | 0.147
11 | ACGTTGTA | 0.394
12 | CTTACGAC | 0.16
13 | ATAGAAAG | -0.115
14 | ATTCAAGC | 0.106
15 | AGGTAGGG | -0.137
16 | CCATGACA | 0.163
17 | ATGCGTCC | -0.124
18 | ATAATCTA | 0.189
19 | GTCACGCA | 0.25
20 | AGACAGTG | -0.112
21 | AATTCAAA | 0.193
22 | GTTACGCA | 0.417
23 | AGTCTTAA | -0.164
24 | CCTGTTCG | -0.0292
25 | AGTACGAC | 0.157

Row | Sequence | PBM E-score
26 | ATAACGAA | 0.268
27 | TATAACGA | 0.186
28 | AACGTCGT | 0.247
29 | AATGCTTA | -0.1
30 | GGTAACAC | 0.0477
31 | ACGTACAG | 0.415
32 | AGTCGCGG | -0.312
33 | CGCTATGC | 0.147
34 | AGATTACG | 0.459
35 | TACGTCAA | 0.479
36 | AATCAGGT | 0.113
37 | CCGCAATA | 0.0923
38 | AACGTAAG | 0.397
39 | AGATTGCG | 0.188
40 | GAACGTCA | 0.456
41 | AAACGTGT | 0.288
42 | ACGGTCTG | -0.0646
43 | ATGCGTTA | 0.247
44 | AGGACGTC | 0.363
45 | CAAATATC | 0.109
46 | AGACGTCT | 0.271
47 | ACGTAATC | 0.492
48 | CAAACCTG | -0.0692
49 | AGCACGAA | 0.169
50 | AGTACTCG | 0.0859

Row | Sequence | PBM E-score
51 | AGCTGTGG | -0.296
52 | CCGTACCG | -0.208
53 | AAGCGTCA | 0.353
54 | CTTAAAGA | 0.00637
55 | CGTATGAG | 0.267
56 | CAATTCAC | 0.049
57 | CTCGTAAA | 0.139
58 | ACCAGAGT | -0.256
59 | CCGCCATA | -0.182
60 | CTTGCGTC | 0.27
61 | ATGGGGCA | -0.185
62 | AGCGTACT | -0.0878
63 | CCATTACA | 0.089
64 | GTAATTAC | 0.367
65 | AAGAAAAG | -0.011
66 | AAATGACA | 0.272
67 | ATAACGGA | 0.0991
68 | ACGTTACA | 0.359
69 | GTACGCAA | 0.399
70 | ACGTGACG | 0.462
71 | GCCACGTA | 0.421
72 | ACGTTTCG | 0.347
73 | ACGTAAGC | 0.455
74 | CGCACGCA | 0.211
75 | CCTCGTCG | -0.233

Row | Sequence | PBM E-score
76 | TCCGTCAA | 0.0302
77 | CACTTGAC | 0.186
78 | ACAAGGGT | -0.0251
79 | CCTCATTA | 0.131
80 | CATACTCA | 0.0384
81 | AAGTGTAT | 0.0856
82 | GACGTTAA | 0.368
83 | CAAGTATG | 0.0253
84 | AGTGGGGA | -0.201
85 | AGAGACGA | 0.0256
86 | GCGTGTCA | 0.216
87 | GTTCGCGA | 0.133
88 | ACGTCGTG | 0.361
89 | CCTATAGG | -0.205
90 | AGTCATGA | 0.0664
91 | GGACACTA | -0.125
92 | ACTTAAGC | 0.032
93 | ATGCGTCG | 0.0928
94 | TAGATAGA | 0.0341
95 | GCAACGAA | 0.148
96 | ACTCAGCT | -0.174
97 | ATTGGCAA | 0.134
98 | GACCGCTC | -0.21
99 | ACATCATC | 0.43
100 | CTTATGAA | -0.0245

Row | Sequence | PBM E-score
101 | CGCTAAAA | -0.102
102 | CCGTATGA | 0.135
103 | CCCTGATA | -0.149
104 | AAACGTAT | 0.429
105 | ACGTAGAG | 0.387
106 | CCGTACAG | -0.22
107 | GACGTCCA | 0.331
108 | ACGTGGTC | 0.364
109 | AAAATTCC | -0.152
110 | AAGGTTAA | 0.06
111 | ACATACGG | 0.0483
112 | ACCGTGCG | 0.0174
113 | CCTACTAA | -0.18
114 | GGTCAGAA | -0.206
115 | GTGTCATA | 0.298
116 | AACTTAGC | 0.0908
117 | CTTCGCGC | 0.217
118 | ACGTACGT | 0.473
119 | ATACGTAA | 0.491
120 | ATAGGTGC | -0.114
121 | CCGCGTCG | -0.127
122 | CAGTATGC | -0.0805
123 | ACGACTTG | -0.058
124 | ACGTAACT | 0.459
125 | CAGATCTC | -0.196

Row | Sequence | PBM E-score
126 | ACACTCAG | -0.0491
127 | CATAAGCA | -0.085
128 | GACGTAGA | 0.42
129 | AACGTGAT | 0.333
130 | GTCGATCA | -0.0654
131 | CCGTGGTC | -0.235
132 | AGCGTAAC | 0.266
133 | ACTTAGCT | -0.211
134 | AAGAAGGT | -0.0729
135 | CTACATCA | 0.375
136 | CCTGACGA | 0.24
137 | AGTCATTC | 0.135
138 | ATGTCAGC | 0.129
139 | AGACGTTA | 0.283
140 | ATAAAACC | -0.0531
141 | AGTGACTC | -0.0159
142 | TGCTTCCA | -0.067
143 | ACAACGTC | 0.368
144 | ATAACGAC | 0.241
145 | ACTATGAC | 0.342
146 | CAACGCAG | -0.0699
147 | ACTCCTAC | 0.0364
148 | AGCGTCAC | 0.252
149 | GCAGTCAC | -0.0169
150 | ATGGAGGG | -0.334

Row | Sequence | PBM E-score
151 | ATTGCTTC | -0.109
152 | CGTGCGTA | 0.382
153 | AAACGTGA | 0.308
154 | CAACGTAA | 0.447
155 | ACGTCAGT | 0.469
156 | CCGTGTCA | -0.186
157 | AAGGCTGT | -0.282
158 | AGGTTGAC | -0.0293
159 | GTCTTTAA | 0.178
160 | GTGCCTCA | -0.118
161 | TCGTAGCA | 0.217
162 | CAATGATG | 0.381
163 | ACCACAGC | -0.195
164 | ACCCGTCG | -0.238
165 | AAGTGGTG | -0.113
166 | CTCTGATA | 0.0155
167 | AATTCGTA | 0.386
168 | ATCCACCG | -0.0573
169 | ATCATACC | 0.171
170 | CCGTAAGG | -0.15
171 | AGGAACAT | 0.176
172 | TAGAGCGA | -0.114
173 | TGACATAA | 0.424
174 | TACGTCGA | 0.422
175 | AAGTAAAG | -0.152

Row | Sequence | PBM E-score
176 | ACACGAGT | -0.0245
177 | AATACGCG | 0.287
178 | CACGTACC | 0.407
179 | GGGCAATA | -0.14
180 | GCGTTGGA | -0.00317
181 | ATATGACG | 0.477
182 | CCGTGTAC | -0.0602
183 | CCGCAACA | 0.165
184 | GTGAAGGA | -0.0285
185 | AAATGATA | 0.266
186 | AATGCGTG | 0.214
187 | CGCATCAG | -0.0566
188 | AAGTCCAA | 0.0276
189 | AACGCAAC | 0.289
190 | ACCTACGC | 0.293
191 | AAAGCGGT | -0.0789
192 | GAGTCATA | 0.122
193 | CGCATACC | 0.0198
194 | ATGTTTTG | 0.109
195 | AATGACAT | 0.4
196 | AACACGTT | 0.313
197 | AAAGTATT | 0.0493
198 | CGAGTCGC | -0.243
199 | CTTTACGA | 0.218
200 | CATCGTCC | 0.0258

Row | Sequence | PBM E-score
201 | CGAGTATA | -0.0254
202 | TATCTGGA | -0.215
203 | ATAACGGG | 0.00173
204 | TGTAATAA | 0.28
205 | CAGATGGA | -0.0703
206 | GACACGCA | 0.284
207 | ACTACTGC | -0.0692
208 | ACGTCACT | 0.489
209 | ACGGACTA | 0.0518
210 | ACGCGTCT | 0.192
211 | ACGACGCA | 0.334
212 | GACGGTAC | 0.171
213 | CTGCGTAC | 0.149
214 | GCTACGGA | -0.0597
215 | AATTTACG | 0.332
216 | GCAACGTA | 0.399
217 | AACCGCCC | -0.295
218 | CGAGCACG | 0.0337
219 | ACATCTAG | -0.0627
